The structures appear in SMILES notation. Results filed as inconclusive are left out. Activity calls are given as the source filed them. Rule for the calls: active = hit-call score of the fitted dose curve at least 0.9, where 1 is the maximum; inconclusive = response in the unintended direction; inactive = score below 0.9.

A word on the AC50: it is the midpoint of the concentration-response curve, whichever way the signal moves.

Experiment [1] has as its target Type-1 angiotensin II receptor (Homo sapiens) (UniProt P30556). Briefly: NVS_GPCR_hAT1: NovaScreen (NVS) G Protein-Coupled Receptor Assay for human Angiotensin II receptor type 1 (AT1) (AID 2283263). Put shortly:
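Membranes from KAN-TS cells; radioligand competitive displacement, 3 h, filtration and scintillation counting. Single-point duplicate screen at 25 uM, then concentration-response up to 50 uM for hits; loss of signal fitted versus DMSO.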

The target of experiment [2] is human Endothelin Receptor Type A (ETA), EDNRA (gene 1909) (UniProt P25101). Briefly: NVS_GPCR_hETA: NovaScreen (NVS) G Protein-Coupled Receptor Assay for human Endothelin Receptor Type A (ETA) (AID 2283265). Put shortly: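 Cell-free radioligand displacement using SH-SY5Y-derived protein, 3 h incubation, filter-based scintillation counting. Primary screen in duplicate at 25 uM; actives then run in concentration-response up to 50 uM; loss of binding fitted versus DMSO.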
Sequence of human Endothelin Receptor Type A (ETA), EDNRA (gene 1909) (P25101 whole entry, looked up): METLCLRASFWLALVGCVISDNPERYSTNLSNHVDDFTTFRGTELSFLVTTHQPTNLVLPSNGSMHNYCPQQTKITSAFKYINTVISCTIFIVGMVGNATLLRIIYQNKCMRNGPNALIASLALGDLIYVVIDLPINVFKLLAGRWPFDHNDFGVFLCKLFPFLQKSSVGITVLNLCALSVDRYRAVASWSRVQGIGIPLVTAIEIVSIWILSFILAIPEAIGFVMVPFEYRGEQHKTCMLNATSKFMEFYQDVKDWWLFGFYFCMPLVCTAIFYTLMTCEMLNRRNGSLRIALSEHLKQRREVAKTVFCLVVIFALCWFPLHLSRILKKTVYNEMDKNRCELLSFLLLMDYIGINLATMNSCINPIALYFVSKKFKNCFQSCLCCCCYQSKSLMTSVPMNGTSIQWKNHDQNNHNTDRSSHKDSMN

Experiment [3] addresses human Endothelin Receptor Type B (ETB), EDNRB (gene 1910) (UniProt P24530). Briefly: NVS_GPCR_hETB: NovaScreen (NVS) G Protein-Coupled Receptor Assay for human Endothelin Receptor Type B (ETB) (AID 2283267). The procedure: NVS_GPCR_hETB is a biochemical, single-readout assay that uses extracted gene-proteins from Human astrocytoma cells in a cell-free assay. Measurements were taken 4 hours after chemical dosing in a 96-well plate.NVS_GPCR_hETB is one of one assay component(s) measured or calculated from the NVS_GPCR_hETB assay. It is designed to make measurements of radioligand binding, a form of binding reporter, as detected with scintillation counting signals by Filter-based radiodetection technology.Data from the assay component NVS_GPCR_hETB was analyzed into 1 assay endpoint. This assay endpoint, NVS_GPCR_hETB, was analyzed in the positive analysis fitting direction relative to DMSO as the negative control and baseline of activity. […] Furthermore, this assay endpoint can be referred to as a primary readout, because the performed assay has only produced 1 assay endpoint. […]
Binding assays used specific radioligands (tritiated, iodinated) with non-radioactive competitive displacement ligands in agonist or antagonist protocols (as indicated) and various reference compounds and inhibitors to titrate specific binding to receptors and transporters. Most enzyme assays (CYPs, kinases, phosphatases, proteases, HDACs) used recombinant protein and specific substrates (fluorescence mostly, some colorimetric and radioactive) and inhibitors, followed by a biochemical separation of substrate and product. […]

Experiment [4] deals with human Leukotriene B4 Receptor 1 (LTB4-BLT1), LTB4R (gene 1241) (UniProt Q15722). Briefly: NVS_GPCR_hLTB4_BLT1: NovaScreen (NVS) G Protein-Coupled Receptor Assay for human Leukotriene B4 Receptor 1 (LTB4-BLT1) (AID 2283271). Put shortly: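 Radioligand displacement binding on receptor extracted from human neutrophils, cell-free, 1 h after dosing; filter-based scintillation counting. Primary screen in duplicate at 25 uM, actives retested in concentration-response up to 50 uM; loss of signal versus DMSO.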
Sequence of human Leukotriene B4 Receptor 1 (LTB4-BLT1), LTB4R (gene 1241) (Q15722 whole entry, looked up): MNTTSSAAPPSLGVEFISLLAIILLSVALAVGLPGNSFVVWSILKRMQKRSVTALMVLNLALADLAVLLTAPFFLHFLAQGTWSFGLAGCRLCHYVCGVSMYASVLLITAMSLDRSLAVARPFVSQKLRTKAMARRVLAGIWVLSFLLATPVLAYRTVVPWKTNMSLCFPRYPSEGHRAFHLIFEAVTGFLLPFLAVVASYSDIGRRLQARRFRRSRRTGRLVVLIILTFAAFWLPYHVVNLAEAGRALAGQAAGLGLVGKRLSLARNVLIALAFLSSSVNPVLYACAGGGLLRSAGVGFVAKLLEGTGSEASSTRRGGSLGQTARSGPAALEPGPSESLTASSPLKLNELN

Sequence of human Endothelin Receptor Type B (ETB), EDNRB (gene 1910) (P24530 whole entry, looked up): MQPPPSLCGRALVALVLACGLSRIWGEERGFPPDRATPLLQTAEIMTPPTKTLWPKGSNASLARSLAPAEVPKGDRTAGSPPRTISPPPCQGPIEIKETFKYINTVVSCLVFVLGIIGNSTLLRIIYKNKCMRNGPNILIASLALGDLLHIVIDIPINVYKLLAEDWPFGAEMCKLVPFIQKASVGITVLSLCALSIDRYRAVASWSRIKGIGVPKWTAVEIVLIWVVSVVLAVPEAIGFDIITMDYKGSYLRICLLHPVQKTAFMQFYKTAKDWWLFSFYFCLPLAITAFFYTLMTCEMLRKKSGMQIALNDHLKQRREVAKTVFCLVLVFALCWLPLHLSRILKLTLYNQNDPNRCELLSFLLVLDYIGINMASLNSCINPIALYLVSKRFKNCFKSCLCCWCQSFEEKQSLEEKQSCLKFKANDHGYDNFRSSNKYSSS
Sequence of Type-1 angiotensin II receptor (Homo sapiens) (P30556 whole entry, looked up): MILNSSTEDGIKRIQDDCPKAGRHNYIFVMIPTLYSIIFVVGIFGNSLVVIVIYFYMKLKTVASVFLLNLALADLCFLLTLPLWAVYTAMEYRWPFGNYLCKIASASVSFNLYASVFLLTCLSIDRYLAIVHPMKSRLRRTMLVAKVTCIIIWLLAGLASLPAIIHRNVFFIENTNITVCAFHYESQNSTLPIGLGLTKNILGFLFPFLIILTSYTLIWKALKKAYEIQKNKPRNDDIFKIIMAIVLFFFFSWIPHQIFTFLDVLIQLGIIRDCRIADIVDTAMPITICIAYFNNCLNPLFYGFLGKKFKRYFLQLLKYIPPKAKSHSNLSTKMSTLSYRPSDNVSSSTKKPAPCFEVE

With `CCCCCCCCCCCCc1ccccc1S(=O)(=O)O`, the AC50 in experiment [1] is 8.83 µM (active).
As to `O=C(O)Cc1cc(I)c(Oc2cc(I)c(O)c(I)c2)c(I)c1`, the outcome in experiment [1] was inactive.
For `CC(C)(C)c1ccc(O)c(C(C)(C)C)c1`, the outcome in experiment [2] was inactive.
As for `N#C[C@@H]1CC(F)(F)CN1C(=O)CNC1CC2CCC(C1)N2c1ncccn1` (some centres not stated), the AC50 in experiment [2] is 9.53 µM (active).
Consider `CC(=O)CC(C)(C)O`, for which the outcome in experiment [3] was inactive.
Same read-out and setting: the entry for `C#C[C@]1(O)CC[C@H]2[C@@H]3CCC4=CC(=O)CC[C@@H]4[C@H]3CC[C@@]21C` is “inactive”.
As to `O=c1c(-c2ccc(O)cc2)coc2cc(O)ccc12`, in experiment [4], the molecule was called inactive.

The values above are taken from PubChem BioAssay (EPA / NIEHS).
